Data taken from article PMC11006913.
Residue numbers refer to the chain shown, from its start.

Tests used:
Experiment in all cases: PBM; 200 nM protein, PBS
Conditions in all cases: dsDNA, one strand shown
NKX2-4 [1] = molecular target: T1, NKX2-4 (Homo sapiens, UniProt Q9H2Z4 175-261, P217L)
T1 sequence: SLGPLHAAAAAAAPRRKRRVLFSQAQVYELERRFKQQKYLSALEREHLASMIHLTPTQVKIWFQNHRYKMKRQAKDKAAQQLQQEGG

NKX2-4 [2] = molecular target: T2, NKX2-4 (Homo sapiens, UniProt Q9H2Z4 175-261, T231S)
T2 sequence: T1 sequence with L43P, T57S

NKX2-4 [3] = molecular target: T3, NKX2-4 (Homo sapiens, UniProt Q9H2Z4 175-261)
T3 sequence: T1 sequence with L43P

NKX2-4 [4] = molecular target: T4, NKX2-4 (Homo sapiens, UniProt Q9H2Z4 175-261, R246Q)
T4 sequence: T1 sequence with L43P, R72Q

| Sequence | binding signal (NKX2-4 [1]) | binding signal (NKX2-4 [2]) | binding signal (NKX2-4 [3]) | binding signal (NKX2-4 [4]) |
| --- | --- | --- | --- | --- |
| CCGACGTC | 9.19 upbm affinity estimate (log intensity, higher = more binding, comparable within an allelic series) | 9.13 upbm affinity estimate (log intensity, higher = more binding, comparable within an allelic series) | 9.23 upbm affinity estimate (log intensity, higher = more binding, comparable within an allelic series) | 9.18 upbm affinity estimate (log intensity, higher = more binding, comparable within an allelic series) |
| GCCCTTAA | 12 upbm affinity estimate (log intensity, higher = more binding, comparable within an allelic series) | 12.3 upbm affinity estimate (log intensity, higher = more binding, comparable within an allelic series) | 12 upbm affinity estimate (log intensity, higher = more binding, comparable within an allelic series) | 12.2 upbm affinity estimate (log intensity, higher = more binding, comparable within an allelic series) |
| ATTCTTGA | 11.5 upbm affinity estimate (log intensity, higher = more binding, comparable within an allelic series) | 11.7 upbm affinity estimate (log intensity, higher = more binding, comparable within an allelic series) | 11.2 upbm affinity estimate (log intensity, higher = more binding, comparable within an allelic series) | 11.7 upbm affinity estimate (log intensity, higher = more binding, comparable within an allelic series) |
| CGGAATCA | 9.89 upbm affinity estimate (log intensity, higher = more binding, comparable within an allelic series) | 9.89 upbm affinity estimate (log intensity, higher = more binding, comparable within an allelic series) | 9.83 upbm affinity estimate (log intensity, higher = more binding, comparable within an allelic series) | 9.94 upbm affinity estimate (log intensity, higher = more binding, comparable within an allelic series) |
| CTGCGCAG | 9.75 upbm affinity estimate (log intensity, higher = more binding, comparable within an allelic series) | 9.81 upbm affinity estimate (log intensity, higher = more binding, comparable within an allelic series) | 9.75 upbm affinity estimate (log intensity, higher = more binding, comparable within an allelic series) | 9.93 upbm affinity estimate (log intensity, higher = more binding, comparable within an allelic series) |
| TCCACTCA | 12.4 upbm affinity estimate (log intensity, higher = more binding, comparable within an allelic series) | 12.8 upbm affinity estimate (log intensity, higher = more binding, comparable within an allelic series) | 12.3 upbm affinity estimate (log intensity, higher = more binding, comparable within an allelic series) | 12.8 upbm affinity estimate (log intensity, higher = more binding, comparable within an allelic series) |
| ACAATGAG | 11.4 upbm affinity estimate (log intensity, higher = more binding, comparable within an allelic series) | 11.5 upbm affinity estimate (log intensity, higher = more binding, comparable within an allelic series) | 11.3 upbm affinity estimate (log intensity, higher = more binding, comparable within an allelic series) | 11.4 upbm affinity estimate (log intensity, higher = more binding, comparable within an allelic series) |
| ATCGGTCC | 9.97 upbm affinity estimate (log intensity, higher = more binding, comparable within an allelic series) | 9.94 upbm affinity estimate (log intensity, higher = more binding, comparable within an allelic series) | 9.85 upbm affinity estimate (log intensity, higher = more binding, comparable within an allelic series) | 9.95 upbm affinity estimate (log intensity, higher = more binding, comparable within an allelic series) |
| GTCCCACA | 9.65 upbm affinity estimate (log intensity, higher = more binding, comparable within an allelic series) | 9.69 upbm affinity estimate (log intensity, higher = more binding, comparable within an allelic series) | 9.67 upbm affinity estimate (log intensity, higher = more binding, comparable within an allelic series) | 9.68 upbm affinity estimate (log intensity, higher = more binding, comparable within an allelic series) |
| TCCGGACA | 9.56 upbm affinity estimate (log intensity, higher = more binding, comparable within an allelic series) | 9.6 upbm affinity estimate (log intensity, higher = more binding, comparable within an allelic series) | 9.6 upbm affinity estimate (log intensity, higher = more binding, comparable within an allelic series) | 9.66 upbm affinity estimate (log intensity, higher = more binding, comparable within an allelic series) |
| CAGTGACC | 9.77 upbm affinity estimate (log intensity, higher = more binding, comparable within an allelic series) | 9.84 upbm affinity estimate (log intensity, higher = more binding, comparable within an allelic series) | 9.8 upbm affinity estimate (log intensity, higher = more binding, comparable within an allelic series) | 9.7 upbm affinity estimate (log intensity, higher = more binding, comparable within an allelic series) |
| AAAGTAGC | 11.5 upbm affinity estimate (log intensity, higher = more binding, comparable within an allelic series) | 11.9 upbm affinity estimate (log intensity, higher = more binding, comparable within an allelic series) | 11.5 upbm affinity estimate (log intensity, higher = more binding, comparable within an allelic series) | 11.7 upbm affinity estimate (log intensity, higher = more binding, comparable within an allelic series) |
| CGCCACAA | 9.76 upbm affinity estimate (log intensity, higher = more binding, comparable within an allelic series) | 9.79 upbm affinity estimate (log intensity, higher = more binding, comparable within an allelic series) | 9.73 upbm affinity estimate (log intensity, higher = more binding, comparable within an allelic series) | 9.79 upbm affinity estimate (log intensity, higher = more binding, comparable within an allelic series) |
| GCGAGCCA | 9.74 upbm affinity estimate (log intensity, higher = more binding, comparable within an allelic series) | 9.69 upbm affinity estimate (log intensity, higher = more binding, comparable within an allelic series) | 9.69 upbm affinity estimate (log intensity, higher = more binding, comparable within an allelic series) | 9.76 upbm affinity estimate (log intensity, higher = more binding, comparable within an allelic series) |
| CCCAAACG | 9.71 upbm affinity estimate (log intensity, higher = more binding, comparable within an allelic series) | 9.8 upbm affinity estimate (log intensity, higher = more binding, comparable within an allelic series) | 9.76 upbm affinity estimate (log intensity, higher = more binding, comparable within an allelic series) | 9.88 upbm affinity estimate (log intensity, higher = more binding, comparable within an allelic series) |
| AGAGCACT | 12 upbm affinity estimate (log intensity, higher = more binding, comparable within an allelic series) | 12.3 upbm affinity estimate (log intensity, higher = more binding, comparable within an allelic series) | 11.9 upbm affinity estimate (log intensity, higher = more binding, comparable within an allelic series) | 12.3 upbm affinity estimate (log intensity, higher = more binding, comparable within an allelic series) |

| Sequence | binding signal (NKX2-4 [1]) | binding signal (NKX2-4 [2]) | binding signal (NKX2-4 [3]) | binding signal (NKX2-4 [4]) |
| --- | --- | --- | --- | --- |
| CAGGCATG | 9.76 upbm affinity estimate (log intensity, higher = more binding, comparable within an allelic series) | 9.76 upbm affinity estimate (log intensity, higher = more binding, comparable within an allelic series) | 9.66 upbm affinity estimate (log intensity, higher = more binding, comparable within an allelic series) | 9.82 upbm affinity estimate (log intensity, higher = more binding, comparable within an allelic series) |
| CCACTCCA | 12.5 upbm affinity estimate (log intensity, higher = more binding, comparable within an allelic series) | 12.8 upbm affinity estimate (log intensity, higher = more binding, comparable within an allelic series) | 12.3 upbm affinity estimate (log intensity, higher = more binding, comparable within an allelic series) | 12.9 upbm affinity estimate (log intensity, higher = more binding, comparable within an allelic series) |
| CGATCCCG | 9.54 upbm affinity estimate (log intensity, higher = more binding, comparable within an allelic series) | 9.56 upbm affinity estimate (log intensity, higher = more binding, comparable within an allelic series) | 9.59 upbm affinity estimate (log intensity, higher = more binding, comparable within an allelic series) | 9.65 upbm affinity estimate (log intensity, higher = more binding, comparable within an allelic series) |
| AGTGCTTA | 12 upbm affinity estimate (log intensity, higher = more binding, comparable within an allelic series) | 12.2 upbm affinity estimate (log intensity, higher = more binding, comparable within an allelic series) | 11.9 upbm affinity estimate (log intensity, higher = more binding, comparable within an allelic series) | 12.2 upbm affinity estimate (log intensity, higher = more binding, comparable within an allelic series) |
| AACTCTTG | 11.7 upbm affinity estimate (log intensity, higher = more binding, comparable within an allelic series) | 11.8 upbm affinity estimate (log intensity, higher = more binding, comparable within an allelic series) | 11.6 upbm affinity estimate (log intensity, higher = more binding, comparable within an allelic series) | 12 upbm affinity estimate (log intensity, higher = more binding, comparable within an allelic series) |
| CAAACCCG | 9.56 upbm affinity estimate (log intensity, higher = more binding, comparable within an allelic series) | 9.55 upbm affinity estimate (log intensity, higher = more binding, comparable within an allelic series) | 9.55 upbm affinity estimate (log intensity, higher = more binding, comparable within an allelic series) | 9.6 upbm affinity estimate (log intensity, higher = more binding, comparable within an allelic series) |
| CCCAGACG | 9.29 upbm affinity estimate (log intensity, higher = more binding, comparable within an allelic series) | 9.36 upbm affinity estimate (log intensity, higher = more binding, comparable within an allelic series) | 9.37 upbm affinity estimate (log intensity, higher = more binding, comparable within an allelic series) | 9.46 upbm affinity estimate (log intensity, higher = more binding, comparable within an allelic series) |
| ACCTGCAG | 9.74 upbm affinity estimate (log intensity, higher = more binding, comparable within an allelic series) | 9.82 upbm affinity estimate (log intensity, higher = more binding, comparable within an allelic series) | 9.68 upbm affinity estimate (log intensity, higher = more binding, comparable within an allelic series) | 9.76 upbm affinity estimate (log intensity, higher = more binding, comparable within an allelic series) |
| CATCGCGA | 9.66 upbm affinity estimate (log intensity, higher = more binding, comparable within an allelic series) | 9.66 upbm affinity estimate (log intensity, higher = more binding, comparable within an allelic series) | 9.73 upbm affinity estimate (log intensity, higher = more binding, comparable within an allelic series) | 9.58 upbm affinity estimate (log intensity, higher = more binding, comparable within an allelic series) |
| CCTCTTCA | 12.5 upbm affinity estimate (log intensity, higher = more binding, comparable within an allelic series) | 12.8 upbm affinity estimate (log intensity, higher = more binding, comparable within an allelic series) | 12.4 upbm affinity estimate (log intensity, higher = more binding, comparable within an allelic series) | 13 upbm affinity estimate (log intensity, higher = more binding, comparable within an allelic series) |
| AGGCGGGC | 9.12 upbm affinity estimate (log intensity, higher = more binding, comparable within an allelic series) | 8.97 upbm affinity estimate (log intensity, higher = more binding, comparable within an allelic series) | 9.16 upbm affinity estimate (log intensity, higher = more binding, comparable within an allelic series) | 9.08 upbm affinity estimate (log intensity, higher = more binding, comparable within an allelic series) |
| GCGGGCCC | 9.61 upbm affinity estimate (log intensity, higher = more binding, comparable within an allelic series) | 9.54 upbm affinity estimate (log intensity, higher = more binding, comparable within an allelic series) | 9.63 upbm affinity estimate (log intensity, higher = more binding, comparable within an allelic series) | 9.68 upbm affinity estimate (log intensity, higher = more binding, comparable within an allelic series) |
| ATGTGCGC | 9.81 upbm affinity estimate (log intensity, higher = more binding, comparable within an allelic series) | 9.85 upbm affinity estimate (log intensity, higher = more binding, comparable within an allelic series) | 9.82 upbm affinity estimate (log intensity, higher = more binding, comparable within an allelic series) | 9.8 upbm affinity estimate (log intensity, higher = more binding, comparable within an allelic series) |
| GCACTACA | 11.7 upbm affinity estimate (log intensity, higher = more binding, comparable within an allelic series) | 11.7 upbm affinity estimate (log intensity, higher = more binding, comparable within an allelic series) | 11.6 upbm affinity estimate (log intensity, higher = more binding, comparable within an allelic series) | 11.9 upbm affinity estimate (log intensity, higher = more binding, comparable within an allelic series) |
| CGCCCTGA | 9.84 upbm affinity estimate (log intensity, higher = more binding, comparable within an allelic series) | 9.84 upbm affinity estimate (log intensity, higher = more binding, comparable within an allelic series) | 9.83 upbm affinity estimate (log intensity, higher = more binding, comparable within an allelic series) | 9.87 upbm affinity estimate (log intensity, higher = more binding, comparable within an allelic series) |
